From PubChem BioAssay (EPA / NIEHS)
Records with an inconclusive call do not appear. Active and inactive are the calls of the source. Rule for the calls, unless noted: active = hit-call score of the fitted dose curve at least 0.9, where 1 is the maximum; inconclusive = response in the unintended direction; inactive = score below 0.9.

Columns and labels:
[1] = TOX21_p53_BLA_p2_viability: Viability Assessment in the Tox21 HCT-116 p53 Agonism Beta-lactamase Assay, Phase 2 (AID 2283591);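 note: actives lower the ATP signal meaning cytotoxicity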
In short: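 Cytotoxicity readout: CellTiter-Glo ATP luminescence, 30 min at room temperature, after the beta-lactamase read. Cells were HCT116 exposed 16 h at 37C to compounds pin-transferred at 217-fold dilution from DMSO stocks.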

[2] = biological target: Cellular tumor antigen p53 (Homo sapiens) (UniProt P04637); experiment: TOX21_p53_BLA_p2_ratio: Tox21 HCT-116 p53 Agonism Beta-lactamase Assay, Ratio, Phase 2 (AID 2283592)
Chain of Cellular tumor antigen p53 (Homo sapiens) (P04637 whole entry, looked up): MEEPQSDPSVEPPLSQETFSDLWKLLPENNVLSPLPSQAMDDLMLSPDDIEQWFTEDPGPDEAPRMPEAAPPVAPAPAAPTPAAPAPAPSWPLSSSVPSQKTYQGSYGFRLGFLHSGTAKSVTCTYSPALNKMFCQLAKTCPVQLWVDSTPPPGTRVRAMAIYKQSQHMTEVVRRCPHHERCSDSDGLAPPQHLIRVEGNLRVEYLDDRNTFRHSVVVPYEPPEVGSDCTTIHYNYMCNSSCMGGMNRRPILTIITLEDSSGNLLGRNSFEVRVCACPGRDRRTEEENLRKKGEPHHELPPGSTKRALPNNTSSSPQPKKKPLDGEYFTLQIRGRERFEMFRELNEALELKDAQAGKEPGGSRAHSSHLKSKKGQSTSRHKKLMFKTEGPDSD
In short: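 Readout: blue/green (460/530 nm) FRET emission ratio after 2 h CCF4-AM loading at room temperature, excitation 405 nm. HCT116 p53 bla cells, 16 h compound exposure at 37C, 5% CO2; agonist direction fitted against DMSO baseline.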

[3] = TOX21_p53_BLA_p3_viability: Viability Assessment in the Tox21 HCT-116 p53 Agonism Beta-lactamase Assay, Phase 3 (AID 2283593);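 note: cells exposed to compound for 16 h before reading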
In short: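 Cellular ATP was quantified by CellTiter-Glo luminescence, read after 30 min at room temperature. Beforehand, HCT116 cells (4000/well) received compound 5 h post-seeding, 217-fold diluted from DMSO, then incubated 16 h at 37C.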

[4] = biological target: Cellular tumor antigen p53 (Homo sapiens) (UniProt P04637); experiment: TOX21_p53_BLA_p3_ratio: Tox21 HCT-116 p53 Agonism Beta-lactamase Assay, Ratio, Phase 3 (AID 2283596)
In short: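 Cells were seeded at 4000/well, rested 5 h at 37C, then dosed with DMSO compound solutions (217-fold dilution) for 16 h. CCF4-AM substrate was loaded for 2 h at room temperature, and the 460/530 nm emission ratio was fitted for gain of signal versus DMSO.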

[5] = TOX21_p53_BLA_p4_viability: Viability Assessment in the Tox21 HCT-116 p53 Agonism Beta-lactamase Assay, Phase 4 (AID 2283597);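 note: hits lower the luminescence signal meaning cytotoxicity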
In short: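 ATP content by CellTiter-Glo luminescence, 30 min RT, read after the beta-lactamase ratio step. Cells: HCT116, 4000/well, compound added after 5 h, exposure 16 h at 37C. Signal loss = reduced viability.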

[6] = TOX21_p53_BLA_p5_viability: Viability Assessment in the Tox21 HCT-116 p53 Agonism Beta-lactamase Assay, Phase 5 (AID 2283600)
In short: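 ATP luminescence (CellTiter-Glo, 30 min, RT) served as the viability read-out, with loss of signal indicating cytotoxicity. Compounds in DMSO were pinned at a 217-fold dilution onto 4000 cells/well and incubated 16 h, 37C.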

[7] = biological target: Cellular tumor antigen p53 (Homo sapiens) (UniProt P04637); experiment: TOX21_p53_BLA_p4_ratio: Tox21 HCT-116 p53 Agonism Beta-lactamase Assay, Ratio, Phase 4 (AID 2283601)
In short: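 Signal is the blue/green (460nm/530nm) ratio of cleaved versus uncleaved CCF4-AM substrate, read after 2 h substrate loading. Cells were HCT116 carrying the p53-responsive beta-lactamase reporter, dosed 16 h at 37C, 5% CO2; CellTiter-Glo measured in parallel.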

[8] = biological target: Cellular tumor antigen p53 (Homo sapiens) (UniProt P04637); experiment: TOX21_p53_BLA_p5_ratio: Tox21 HCT-116 p53 Agonism Beta-lactamase Assay, Ratio, Phase 5 (AID 2283599)
In short: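 Beta-lactamase reporter ratio (blue 460 nm over green 530 nm, 405 nm excitation) after 2 h CCF4-AM loading, in HCT-116 cells exposed 16 h at 37 C to compounds pinned at 217-fold dilution. Increases relative to DMSO baseline scored.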

[9] = CCTE_Deisenroth_H295R-HTRF_384WELL_ESTRADIOL: CCTE's H295R-HTRF Assay Evaluation of Estradiol Concentration, Deisenroth Lab (AID 2284361; active = hit-call score of the fitted dose curve at least 0.9, where 1 is the maximum; inactive = score below 0.9); conditions: actives raise or lower the signal
In short: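 Estradiol secreted into medium by H295R adrenocortical cells, quantified by HTRF after 48 h dosing over a nine-point 0.001 - 100 uM final range; gain or loss versus DMSO. Parallel ATP-luminescence viability readout; n=5 experiments.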

[10] = CCTE_Deisenroth_H295R-HTRF_384WELL_TESTOSTERONE: CCTE's H295R-HTRF Assay Evaluation of Testosterone Concentration, Deisenroth Lab (AID 2284373; active = hit-call score of the fitted dose curve at least 0.9, where 1 is the maximum; inactive = score below 0.9); conditions: actives raise or lower the signal
In short: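 H295R cells were acclimated 24 h, then exposed 48 h to nine concentrations (0.001–100 uM final) in technical triplicate, n=5. Testosterone in conditioned medium was measured by HTRF (em 620/665 nm). Fitting was bidirectional versus DMSO; CellTiter-Glo viability ran on the same plates.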

[11] = CCTE_Deisenroth_H295R-HTRF_384WELL_CTOX: Cytotoxicity Assessment in CCTE's H295R-HTRF Assay, Deisenroth Lab (AID 2284380)
In short: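 Luminescent ATP viability readout (CellTiter-Glo 2.0), multiplexed on plates used for hormone sampling, after 48 h chemical exposure. Human H295R cells; final concentrations 0.001–100 uM in nine steps, technical triplicates, five experiments; DMSO baseline.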

Measured: AC50

C[C@@H](Cc1ccccc1)NCCC(c1ccccc1)c1ccccc1
inactive: [1] | [2] | [3] | [4] | [6] | [7]
active: [5] 12.5 µM

COC(=O)c1cncn1C(C)c1ccccc1 (centres undefined)
inactive: [1] | [2] | [3] | [4] | [8]

Clc1ccc(CO/N=C(\Cn2ccnc2)c2ccc(Cl)cc2Cl)c(Cl)c1
inactive: [3] | [6]
active: [1] 23 µM | [2] 38.7 µM | [4] 42.8 µM | [8] 36.3 µM | [7] 33 µM

N#CCCSCCC#N
inactive: [1] | [2] | [3] | [4] | [5] | [8] | [7]

C[C@@H]1CC[C@@]2(OC1)O[C@H]1[C@@H](O)[C@H]3[C@@H]4CC[C@H]5C[C@@H](O[C@@H]6O[C@H](CO)[C@H](O[C@@H]7O[C@H](CO)[C@@H](O)[C@H](O[C@@H]8OC[C@@H](O)[C@H](O)[C@H]8O)[C@H]7O[C@@H]7O[C@H](CO)[C@@H](O)[C@H](O[C@@H]8O[C@H](CO)[C@@H](O)[C@H](O)[C@H]8O)[C@H]7O)[C@H](O)[C@H]6O)[C@H](O)C[C@]5(C)[C@H]4CC[C@]3(C)[C@H]1[C@@H]2C
active: [1] 19 µM | [2] 39.1 µM | [3] 48.5 µM | [4] 81.5 µM | [5] 18.7 µM | [8] 69.7 µM | [6] 33.3 µM | [7] 76.9 µM | [9] 88.2 µM | [10] 2.93 µM | [11] 6.26 µM

O=c1[nH]oc2c1CCNC2
inactive: [1] | [2] | [3] | [4] | [8]

Nc1ccccc1C(=O)OCC=Cc1ccccc1
inactive: [2] | [3] | [4] | [5] | [8] | [7]
active: [1] 66.3 µM
